Measurements as given in PubChem BioAssay (NCI).
About 83,000 compounds went through this panel and 20% of them were active in at least one assay; those are over-represented in the sample as a whole.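 The test compound was applied at a single concentration to cells in 96-well plates for 48 hours, and percent growth was recorded.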 A number with no mark means an inactive call. The source made the active and inactive calls. Rule for the calls: active = growth percent below 10; inactive = the rest.

The compounds below were run on SK-MEL-5 melanoma (assay: NCI-60 one-dose screen, 48 h (100 = growth as untreated, 0 = no growth, -100 = all killed)). Details: 10 µM unless noted.

SMILES | growth
COc1ccc(/C=C/C(c2cc(OC)c(OC)c(OC)c2)n2cncn2)cc1O (centres undefined) | 23.9%
COc1ccc(-c2cn(Cc3cc4ccccc4s3)nn2)cc1OCCN1CCCCC1 | 42.8%
COc1ccc(-c2nc3c(c(-c4ccc(Cl)cc4)nn3-c3ccccc3)c(-c3ccccc3)c2C#N)cc1 | 100%
COc1ccc2c(c1)CC[C@@H]1[C@@H]2CC[C@]2(C)C3C(=CC(COC(C)=O)C4C(=O)N(c5ccc(Cl)cc5)C(=O)C43)C[C@@H]12 (some centres undefined) | 93.4%
COc1cc(/C=C/C(=O)N2CCN(C(=O)c3cc(OC)c(OC)c(OC)c3)CC2)ccc1OCCCOc1cc2c(cc1OC)C(=O)N1CCC[C@H]1C=N2 | 2.69% (active)
CSc1nc2ccc(C)cc2cc1/C=C1/C=C(c2ccccc2)NC1=O | 80.4%
Cc1ccc2c(c1)sc1nc(-c3c[nH]c4ccccc34)c(Nc3ccccc3)n12 | 113%
N=C(N)c1ccc(-c2ccc(-c3ccccc3)o2)o1 | 30.5%
CN1C(=O)N2CN3CCCN(C3)CN3C(=S)NC1C23 (centres undefined) | 100%
Clc1ccc(-c2cc(-c3ccccc3)nc(N3CCN(CCCNc4ccnc5cc(Cl)ccc45)CC3)n2)cc1 | 33.2%
COc1cc(/C=C/c2cc(/C=C/c3ccc(O)c(OC)c3)n(C(=O)Nc3ccc(Cl)cc3)n2)ccc1O | -29.7% (active)
N#Cc1c(-c2ccccc2)nc2c(c(-c3ccc(Cl)cc3)nn2-c2ccccc2)c1-c1ccc([N+](=O)[O-])cc1 | 99.2%
COc1ccc(Oc2ccc(/C=C/C(=O)c3cc4ccccc4oc3=O)cc2)cc1 | 92.7%
O=[N+]([O-])c1c(O)c(Cl)cc(Cl)c1Cl | 98.3%
O=S(O)c1cc(Cl)cc(Cl)c1OCc1ccccc1 | 96.3%
Cc1oc(-c2ccc(Cl)cc2)nc1C1=NN(C(=O)c2ccncc2)C(c2ccccc2)C1 (centres undefined) | 97.3%
CS(=O)(=O)c1ccc(-c2nc3ccccc3n2CC(=O)N/N=C/c2ccccc2)cc1 | 100%
CCCn1c(=S)sc2c(NNC(C)=O)nc(C)nc21 | 96.4%
N#CSc1c[nH]c2ccc(/C=C/C(=O)/C=C(O)/C=C/c3ccc4[nH]cc(SC#N)c4c3)cc12 | 41.2%
Fc1cccc(-c2nc(-c3c[nH]c4ncccc34)cs2)c1 | 50.6% [100 µM]

SMILES | growth
COc1ccc(Oc2ccc(/C=C/C(=O)c3ccc(OC)c(OC)c3)cc2)cc1 | 75.3%
CCCCn1c(NC(C)=O)c(S(=O)(=O)c2ccccc2)c2nc3ccccc3nc21 | 100%
COc1cc(O)c2c(=O)c3c(CC=C(C)C)cc(OC)c(O)c3oc2c1 | 52.9%
CC12OC(CC(O)C1O)n1c3ccccc3c3c4c(c5c6ccccc6n2c5c31)C(=O)N(CCN1CCCC1)C4=O (centres undefined) | 28.9%
C=C1CC[C@@H]2C(C)(C)[C@H](O)CC[C@@]2(C)[C@@H]1COc1ccc2ccc(=O)oc2c1 | 19.1%
COc1c2c(cc3c1C(=O)N[C@@H]1[C@@H](O)[C@@H](O)[C@H](O)C[C@@H]31)OCCO2 | 99.1%
C=C1C(=O)O[C@H]2[C@H]1CC/C(COC(=O)NCc1ccc(Cn3c(=O)sn(-c4ccccc4)c3=O)cc1)=C\CC[C@@]1(C)O[C@@H]21 | 95.1%
Cc1nc2sc(C(=O)Nc3ccccn3)c(N)c2cc1C(C)O (centres undefined) | 45%
c1cc(OCCN2CCCC2)ccc1CNc1ccc2nc(CCC3CCCCC3)[nH]c2c1 | -96.5% (active)
Cc1nc([P+](c2ccccc2)(c2ccccc2)c2ccccc2)c(N2CCCCC2)o1 | -32.3% (active)
COc1cc(/C=N/NC(=O)c2ccc(-n3cc(-c4ccccc4)nn3)cc2)cc(OC)c1OC | 57.2%
C=CN(C(=O)N1CCN(c2cc3c(cc2F)c(=O)c(C(=O)O)cn3C2CC2)CC1)c1nc(-c2ccc(Cl)cc2)cs1 | 81.9%
COc1ccccc1/C=C/C(=O)Nc1ccc(F)cc1 | 95.1%
CC(C)c1ccc2c(c1)CC[C@H]1[C@](C)(C(=O)OCC#CCN3CCCC3)CCC[C@]21C | 64.7%
COc1ccc2c(O)c(/C=C3\N=Nc4ncccc43)oc2c1C[C@@H]1CCNC[C@H]1F | 5.56% (active)
c1ccc2cc(Cn3cc(CSc4nc5ccccc5s4)nn3)ccc2c1 | 107%
COCC(=O)Oc1cc(-c2ccc(C)cc2C)c(OC(=O)COC)c(-c2ccc(C)cc2C)c1 | 13.7%
Cc1nc2ccccc2c(/C=C/c2ccc(F)cc2)c1C(=O)/C=C/c1ccccc1 | 27.4%
O=C1C=C(SCCO)C(=O)c2ccccc21 | -98% (active)
